12-LOX inh: blocks human arachidonate 12S-lipoxygenase; P18054; purified 12hLO, xylenol orange hydroperoxide absorbance; Potency, µM (top dose mostly 108 µM), inactives show top-dose activity change, negative = inhibition, usual class: inhibitors; 580,000 compounds, 1.1% hits; AID 1671190
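Purified human 12hLO (150 nM final) in 25 mM Hepes, 0.01% Triton X-100, pH 7.0 was preincubated 15 min at room temperature with compound. Then 40 uM arachidonic acid was added, 30 min. Hydroperoxide was read by Fe-XO absorbance ratio 573/405 nm.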
DT40 TDP1 no CPT: qHTS for Inhibitors of human tyrosyl-DNA phosphodiesterase 1 (TDP1): qHTS in cells in absence of CPT; DT40 Tdp1-/- hTDP1 cells, no CPT, ATP luminescence, 48 h; Potency, µM (series often up to 46.2 µM), without a hit: at the highest dose activity change, negative = growth inhibition, actives largely listed as inhibitors; 420,000 compounds, 15% hits; AID 686978, 2013; also: nearly all actives have a fitted effect of over 55% in size
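No-CPT arm: Tdp1-/-;hTDP1 DT40 cells (400/well) plus compounds, incubated ≥48 hr at 37 °C. Readout CellTiter-Glo luminescence.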
Gal4-VP16 FLuc: Gal4-VP16 reporter inhibition counter-screen; Drosophila S2 Gal4-VP16 UAS-luciferase, luminescence, 20 h; Potency, µM (highest dose often 53.6 µM), inactives show at the top dose activity, negative = inhibition, usual class: inhibitors; 310,000 compounds, 3.5% hits; AID 2546;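 also: Gal4-VP16 expression switched on by copper sulfate through the metallothionein promoter; nearly all actives have a fitted effect of over 50% in size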
RORg inh: ROR gamma (mouse) transcription inhibition | P51450 | Potency, µM (titrated, usually from 53.6 µM), for the others: top-dose activity change, negative = inhibition, hits mostly inhibitors | Drosophila S2 Gal4-RORgamma UAS-luciferase reporter, 20 h | 310,000 compounds, 5.4% hits | AID 2551; also: nearly all actives have a fitted effect of over 60% in size
Target sequence (P51450 whole entry, looked up, the tested form may be a part): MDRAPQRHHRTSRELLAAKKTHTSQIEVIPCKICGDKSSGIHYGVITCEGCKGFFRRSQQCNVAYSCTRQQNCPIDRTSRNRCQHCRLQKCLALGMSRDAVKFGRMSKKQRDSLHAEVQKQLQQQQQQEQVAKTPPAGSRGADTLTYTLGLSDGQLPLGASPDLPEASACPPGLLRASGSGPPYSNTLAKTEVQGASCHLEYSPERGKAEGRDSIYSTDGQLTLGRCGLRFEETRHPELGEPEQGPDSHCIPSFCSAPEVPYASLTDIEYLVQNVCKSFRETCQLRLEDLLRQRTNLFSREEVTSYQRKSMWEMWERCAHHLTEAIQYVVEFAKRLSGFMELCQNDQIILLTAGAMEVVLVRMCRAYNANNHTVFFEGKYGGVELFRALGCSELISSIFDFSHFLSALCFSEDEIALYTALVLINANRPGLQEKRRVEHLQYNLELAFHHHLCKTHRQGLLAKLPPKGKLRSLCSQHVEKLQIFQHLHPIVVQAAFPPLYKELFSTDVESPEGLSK
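Stable Schneider cell line, Gal4 DNA-binding domain fused to ROR gamma, UAS-luciferase. Cmpd 1 hr RT → CuSO4 700 uM final → 20 hr RT → luciferase reagent 10 min → luminescence.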
ELG1 repair inh: blocks ELG1-dependent DNA repair in HEK293T cells; 330,000 compounds, 2.3% hits; HEK293T ELG1-luciferase reporter, luminescence, 16 h; DNA damage induced by 5-fluorouridine; Potency, µM (doses to about 46.1 µM), inactives show at the highest dose activity change, negative = inhibition, actives largely listed as inhibitors; also: nearly all actives have a fitted effect of over 55% in size
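5-Fluorouridine DNA damage + compound/DMSO, 2,000 cells/well, 16 h, 37 °C/5% CO2. ONE-Glo, 30 min RT, luminescence. Readout = decrease in reporter signal.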
TDP1 cell CPT: DT40-hTDP1 cell growth loss with CPT. chicken DT40 Tdp1-/-;hTDP1 cells + 20 nM CPT, ATP luminescence, 48 h. Potency, µM (series often up to 46.2 µM), for the others: at the top dose activity change, negative = growth inhibition, usual class: inhibitors. 420,000 compounds, 12% hits; also: nearly all actives have a fitted effect of over 55% in size
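Cell growth measured by CellTiter-Glo luminescence after a minimum 48 h, 37 C compound exposure with 20 nM CPT in Tdp1-knockout DT40 cells stably expressing hTDP1, seeded 400/well; qHTS titration format.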
ELG1 FLuc counter: luciferase inhibition in cell-free luciferin readout for ELG1 hits; cell-free firefly luciferase luminescence counter-screen, ViewLux; 350 compounds, 3% hits; Potency, µM (series often up to 46.1 µM), without a hit: at the top dose activity change, negative = inhibition, most hits filed as inhibitors; shares compounds with ELG1 repair inh
ELG1-Luc inh: inhibits ELG1-dependent DNA repair in HEK293T cells, confirmed | HEK293T ELG1-luciferase levels, luminescence; cells co-treated with 5-fluorouridine | shares compounds with ELG1 repair inh | 670 compounds, 68% hits | Potency, µM (highest dose often 46.1 µM), without a hit: at the top dose activity change, negative = inhibition, hits mostly inhibitors | AID 624248; also: nearly all actives have a fitted effect of over 55% in size
ELG1-Luc MMS: confirmation of human ELG1 repair inhibitors, MMS stimulated. AID 624249. shares compounds with ELG1 repair inh. 670 compounds, 53% hits. HEK293T luciferase-tagged ELG1 level, MMS stimulated. Potency, µM (doses to about 46.1 µM), for the others: at the top dose activity change, negative = inhibition, actives largely listed as inhibitors; also: nearly all actives have a fitted effect of over 60% in size
ELG1 5FU viab: confirmation of ELG1 repair inhibitors: viability with 5FU | shares compounds with ELG1 repair inh | cell viability with 5-FU, ELG1-dependent repair | Potency, µM (highest dose often 46.1 µM), for inactives: at the highest dose activity change, negative = viability loss, most hits filed as cytotoxic | 670 tested, under 10 active;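 also: ELG1-luc HEK293T cells cotreated with 5-fluorouridine at 10 µM final; viability measured 16 h after compound addition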
ELG1 MMS viab: confirmation of ELG1 repair inhibitors: viability with MMS | Cell viability with MMS, ELG1-dependent DNA repair | 670 compounds, 33% hits | shares compounds with ELG1 repair inh | Potency, µM (doses to about 46.1 µM), for inactives: at the top dose activity change, negative = viability loss, hits mostly cytotoxic | AID 624251;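 also: ELG1-luc HEK293T cells co-treated with 10 µM MMS; viability read 16 h after compound addition; nearly all actives have a fitted effect of over 60% in size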
ELG1 unstim viab: counter-screen for ELG1 repair inhibitors: unstimulated cell viability; cell viability counter-screen, unstimulated, luminescence; 900 compounds, 8% hits; shares compounds with ELG1 repair inh; Potency, µM (titrated, usually from 45.9 µM), for inactives: at the highest dose activity change, negative = loss of viability, actives largely listed as cytotoxic;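 also: compound exposure lasted 16 hours before reading; nearly all actives have a fitted effect of over 55% in size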
FLuc biochem: inhibits purified firefly luciferase, counter-screen for ELG1 hits. purified firefly luciferase, luminescence counter-screen. Potency, µM (titrated, usually from 57.5 µM), for inactives: top-dose activity, negative = inhibition, hits mostly inhibitors. shares compounds with ELG1 repair inh. 350 compounds, 10% hits
* = called active by the depositor; u = inconclusive; x = no result shown; [ ] = remark or other dose. In the library only some 15% were active in any assay of this set; here they are far more common. Calls follow the shape of the dose curve; as a rule, active = well fitted curve in the direction sought with a large enough effect; inconclusive = small, poorly fitted or top-dose-only effect, or another doubt; inactive = no such curve, though single readings can be large; an effect the other way counts as inactive or inconclusive. % is scaled to controls: 0 for no effect and ±100 for the full control effect; potency is read from the fitted curve at half-maximal effect.

SMILES | 12-LOX inh | DT40 TDP1 no CPT | Gal4-VP16 FLuc | RORg inh | ELG1 repair inh | TDP1 cell CPT | ELG1-Luc inh | ELG1-Luc MMS | ELG1 5FU viab | ELG1 MMS viab | ELG1 unstim viab | others
CC(=O)NC12CC3CC(C1)CC(C(=O)OCC(=O)c1cc(C)n(C)c1C)(C3)C2 | 154% | u | x | x | u | 16µM* | x | x | x | x | -8%
COc1ccc(NC(=O)c2sc3nc(N4CCCC4)c4c(c3c2N)CC(C)(C)OC4)c(OC)c1 | 9% | -28% | -5% | -4% | 0% | u | x | x | x | x | x
COc1cc(OC)cc(-c2cc3cc4c(cc3cn2)OCO4)c1 | x | 0.52µM* | x | x | u | 0.65µM* | x | x | x | x | u
CCN(CC)S(=O)(=O)c1cc(NC(=O)CNc2c(C)n(C)n(-c3ccccc3)c2=O)ccc1C | 23% | -2% | -1% | 34% | -9% | -3% | x | x | x | x | x
Nc1ncc([N+](=O)[O-])c(N2CCCCCC2)n1 | 14% | -30% | -22% | 11µM* | 2.3µM* | u | 4.4µM* | 13µM* | -14% | -1% | -13%
COc1cc(NC(=O)C2CCCN(c3ncnc4c3nc3n4CCCCC3)C2)cc(OC)c1OC (stereo not drawn) | 2% | u | -23% | 6% | 1.8µM* | u | 4.5µM* | 9% | u | 7% | 0% | ELG1 FLuc counter=9%;FLuc biochem=1%
O=C(CSc1nnc(-c2ccc(O)cc2)o1)Nc1ccccc1 | 5% | -20% | -16% | -39% | u | 6% | x | x | x | x | u | ELG1 FLuc counter=209%;FLuc biochem=u
O=c1c2oc3ccccc3c2n(Cc2ccc(Cl)cc2)c(=O)n1Cc1ccc2c(c1)OCO2 | -7% | -30% | x | x | x | -20% | x | x | x | x | x
COc1cccc([C@@H]2Oc3ccc(OC)cc3C(=O)[C@H]2OC(=O)NS(=O)(=O)c2ccc(C)cc2)c1 | x | x | 4% | u | x | x | x | x | x | x | -2%
CC[C@H]1C/C=C\Cc2ccccc2[C@H](C(=O)C[C@@H](O)CC(C)=O)OC1=O | -25% | -19% | x | x | 0% | 1% | x | x | x | x | x
COc1ccc(/C=C/C(=O)O/N=C(\N)c2ccccn2)cc1OC | 1% | -14% | x | x | u | -9% | x | x | x | x | -9%
CNC(=O)c1nc(C)c(C2(C)CC(c3ccccc3)=NO2)s1 (stereo not drawn) | -13% | -28% | -4% | 6% | 27% | -10% | x | x | x | x | x
Cc1ccc2c(c1)sc1nc(=O)n(-c3ccc(Cl)c(Cl)c3)c(=O)n12 | -21% | u | -13% | 21% | u | u | x | x | x | x | -2% | ELG1 FLuc counter=7%;FLuc biochem=-3%
CN(C)c1ccc(C(=O)OCC(=O)c2ccc[nH]2)cc1 | -14% | -1% | x | x | u | -3% | x | x | x | x | -11%
Cc1ccc(C(=O)Nc2cccc3[nH]c(C(F)(F)F)nc23)cc1 | 0% | u | -4% | u | u | u | 16µM* | 7.9µM* | -11% | 8.9µM* | u
C=CCn1c(C)cc(C(=O)COC(=O)c2n[nH]c(=O)c3ccccc23)c1C | -22% | u | x | x | u | u | x | x | x | x | -10%
COc1ccc(CN2CCN(CC(=O)Nc3ccccc3C(=O)NC3CC3)CC2)cc1F | -3% | -27% | x | x | 2.6µM* | -18% | 7.1µM* | u | u | 0% | 1%
COc1ccc(-c2cnc(-c3cccnc3)o2)cc1 | -7% | -8%[9.04 µM] | -4% | u | x | -7%[9.04 µM] | x | x | x | x | 3%
CCOc1ccccc1Nc1cc(-c2ccccc2)nc(C)n1 | -1% | u | x | x | x | u | x | x | x | x | x
Clc1ccccc1C1=Nn2c(nnc2-c2ccncc2)SC1 | -15% | 10µM* | -15% | -19% | 4.6µM* | 6.5µM* | 3.2µM* | 6.3µM* | 13% | -1% | -7% | ELG1 FLuc counter=u;FLuc biochem=-6%
O=C(C1CCCC1)N1CCC(CC2CC(c3cccc(Br)c3)=NO2)(C(=O)NCC2CCCCC2)CC1 (stereo not drawn) | u | u | 5% | u | 4.1µM* | 16µM* | 16µM* | u | 2% | -19% | u
O=C(C1CCCN(c2ncnc3c2nc2n3CCCCC2)C1)N1CCN(c2ccccc2F)CC1 (stereo not drawn) | 14% | 9.2µM* | -29% | u | 9.2µM* | u | 11µM* | 25µM* | -7% | -8% | u | ELG1 FLuc counter=-7%;FLuc biochem=-5%
Cn1c2ccccc2c(=O)c2cc(NCCCN3CCOCC3)ccc21 | 1% | u | x | x | u | u | x | x | x | x | -4%
COc1ccc(NS(=O)(=O)c2cccc(C(=O)OCC(=O)N3CCN(c4ccc(OC)cc4)CC3)c2)cc1 | x | 13µM* | x | x | 4.6µM* | 13µM* | u | 7.9µM* | -7% | 7.9µM* | u

Screening data deposited in PubChem BioAssay by National Center for Advancing Translational Sciences (NCATS).
